Screens: PubChem BioAssay, several laboratories
ROMK mod: modulators of human ROMK potassium channel | Tet-inducible ROMK, thallium flux fluorescence; actives lie on both sides | B-score at 10 µM | hit rate 2% among 130,000 | AID 1918;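 active means signal ratio slope over the read window, or its plate-corrected B-score, at least 3 SD from the plate mean, either direction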;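 further: B-score of the F/F0 ratio slope over 7 to 12 s after thallium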
Target sequence (P48048 whole entry, looked up): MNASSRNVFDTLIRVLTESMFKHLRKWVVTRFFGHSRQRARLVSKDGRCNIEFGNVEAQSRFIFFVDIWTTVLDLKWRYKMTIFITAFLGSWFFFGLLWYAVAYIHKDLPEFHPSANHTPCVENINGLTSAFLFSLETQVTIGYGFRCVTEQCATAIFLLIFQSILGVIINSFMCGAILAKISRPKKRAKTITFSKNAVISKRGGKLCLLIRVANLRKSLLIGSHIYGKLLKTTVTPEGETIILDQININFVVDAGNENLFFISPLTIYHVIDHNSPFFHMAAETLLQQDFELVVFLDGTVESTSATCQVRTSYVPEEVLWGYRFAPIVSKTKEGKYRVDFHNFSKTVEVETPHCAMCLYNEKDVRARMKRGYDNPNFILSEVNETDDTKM
INS promoter inh: TRM-6 insulin promoter activity inhibition | TRM-6 cells (human fetal islet line), insulin promoter-eGFP reporter, imaging; reporter expression induced with tamoxifen | hit rate 0.9% among 130,000 | AID 1273 | inhibition, % at 2 µM;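 active means inhibition above the mean plus 3 SD, with well images judged a real hit on visual review, cut at about 60% in these data, passing the limit was not always enough; inconclusive means inhibition over the cutoff but images rejected on review; inactive means inhibition not above the cutoff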
WT yeast gro inh: growth inhibition of WT yeast, mitochondrial fusion screen; mitochondrial fusion phenotypic screen, WT strain; inhibition, % at 10 µM; hit rate 2.1% among 190,000; AID 1362; in the data active means inhibition above about 58%; tested in S. cerevisiae
KCC2 mod: modulators of human KCC2 chloride dependent transport. Q9H2X9. KCC2 cells, thallium flux FluoZin-2 fluorescence. B-score of Tl+ flux slope (higher = more flux/activation; lower = inhibition) at 10 µM. hit rate 2.2% among 190,000;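 active means thallium flux slope and its plate-corrected score both differing from the plate sample mean at a set confidence after two filtering rounds, in either direction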;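 further: slope of fluorescence scaled to starting intensity during 10 to 20 s after thallium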
L major viab: reduces viability of Leishmania major promastigotes | resazurin fluorescence viability | hit rate 9% among 200,000 | inhibition, % at 10 µM; in the data active means inhibition above about 50%;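 further: promastigotes grown with compound for 44 hours at 28 °C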
Ins promoter up: MIN6 insulin promoter up-regulation. z-score at 5 µM. MIN6 insulin promoter-GFP reporter, high-content imaging; stronger effect = higher value. hit rate 0.3% among 190,000;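 active means z-score above 3 at 5 µM with at least 500 cells counted in the well; inconclusive means wells under 500 cells, flagged as cytotoxic or low count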
KCC2 sec1: confirmation of human KCC2 transport modulators; shares compounds with KCC2 mod; HEK293-KCC2, thallium flux, FluoZin2 fluorescence; stronger effect = higher value; normalised thallium flux (F/F0 slope) at 10 µM; hit rate 15% among 3,700; AID 1713;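 active means thallium flux slope above the same plate's solvent-only control mean plus 3 SD; inconclusive means the two replicate wells disagree; inactive means no significant difference from solvent-only control wells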
KCC2 bumet counter: thallium flux despite bumetanide block in KCC2 cells, secondary assay 3; HEK293-KCC2 + bumetanide/ouabain, thallium flux FluoZin2; stronger effect = higher value; AID 1714; hit rate 49% among 3,700; shares compounds with KCC2 mod; normalized thallium flux at 10 µM;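 active means thallium entry rate above the same plate's blocked-transporter control wells by more than 3 SD; inconclusive means the two repeat wells disagree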;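 further: raw slope of fluorescence over initial fluorescence between 10 and 20 s after thallium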
KCC2 secondary2: confirmation of human KCC2 transport modulators; shares compounds with KCC2 mod; AID 1715; hit rate 23% among 3,700; HEK293-KCC2, thallium flux FluoZin2 fluorescence; actives lie on both sides; F/F0 rise rate, 10–20 s post-thallium; normalized thallium flux at 10 µM;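 active means thallium flux slope more than 3 SD above or below the plate's solvent-only control mean, mostly below; inconclusive means the two repeat wells disagreed; inactive means no significant shift from solvent-only controls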
HEK293 Tl flux: acts in parental HEK cells, KCC2 counter-screen; shares compounds with KCC2 mod; HEK293 parental cells, thallium flux FluoZin2, ouabain; baseline-ratio fluorescence slope, 10–20 s after thallium; thallium flux rate (normalised fluorescence) at 10 µM; hit rate 46% among 3,700;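 active means thallium flux rate significantly above the same plate's solvent-only control wells, beyond their mean plus 3 SD; inconclusive means the two replicate wells gave conflicting results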
KCC2 ouabain: confirmation of human KCC2 modulators with ouabain. shares compounds with KCC2 mod. HEK293-KCC2, thallium flux FluoZin2 fluorescence; bidirectional: low = inhibitor, high = activator. raw Tl+ flux slope (below DMSO = inhibition, above = activation) at 10 µM. hit rate 48% among 3,700. AID 1717;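 active means thallium flux slope beyond 3 SD from same-plate DMSO control mean in most replicates, usually higher, sometimes lower; inconclusive means repeat tests gave conflicting results; inactive means no significant difference from controls in most replicates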;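 further: slope of initial-normalized fluorescence between seconds 10 and 20 after thallium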
HEK293 Tl flux2: parental HEK flux effect, counter-screen 2; thallium flux slope at 10 µM; hit rate 33% among 3,700; shares compounds with KCC2 mod; HEK293 parental, thallium flux FluoZin-2 fluorescence slope;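 active means thallium flux slope above the same plate's solvent-control mean plus 3 SD in both duplicate wells; inconclusive means duplicate wells that disagreed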;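 further: run without ouabain in cells lacking the KCC2 cotransporter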
Numbers stand for hits; 0 = inactive; ? = inconclusive; - = no result shown. Sampled rows, rich in hits. Any-hit rate of the full collection: about 12%.

SMILES	ROMK mod	INS promoter inh	WT yeast gro inh	KCC2 mod	L major viab	Ins promoter up	KCC2 sec1	KCC2 bumet counter	KCC2 secondary2	HEK293 Tl flux	KCC2 ouabain	HEK293 Tl flux2
S=c1[nH]nc(COc2ccc(Cl)cc2)n1Cc1ccco1	0	-	0	10	0	0	0	0.057	0	0.012	0.028	?
CC(=O)Oc1cc2c3c(c1)/C(=C1/SC(=S)NC1=O)C(=O)N3C(C)(C)C=C2C	-	-	-	11.6	-	-	0	0.0621	0	0.0169	0	0
O=C(CCN1CCc2ccccc21)c1ccc2c(c1)OCCO2	0	0	0	0	0	0	-	-	-	-	-	-
COc1ccc(-n2c(C)nc3cc(C(=O)NCCN4CCOCC4)ccc32)cc1	0	-	0	-6.3	0	0	0	0	0	0	0	0
CCCC1(CCC)NC(=O)N(CC(=O)c2cc(C)n(-c3ccc4c(c3)OCO4)c2C)C1=O	0	-	0	0	0	0	-	-	-	-	-	-
O=C(c1cnn2c(C(F)(F)F)cc(-c3ccccc3)nc12)N1CCCCC1c1cccnc1 (stereo not given)	0	-	0	0	52	0	0	0	0	0.0054	0	0
CC1(C(=O)OCC(=O)c2c[nH]c3ccccc23)CC1(Cl)Cl (stereo not given)	0	0	67	-2.5	0	0	0	0	0	0	0.016	0
O=c1[nH]nc(Sc2ncnc3sccc23)n1CCc1ccccc1	-	-	0	-3.2	0	0	0	0	0	0	0	0
O=C(CN1C(=O)NC2(CCCC2)C1=O)Nc1nc(-c2ccc(F)cc2)cs1	-	-	0	-6.59	0	0	0	0	0.0273	0	0.0136	0
Cc1cc(=O)[nH]c2ccc(Cl)cc12	0	0	0	-	0	0	0	0	0	0	0	0
CCC(C)(C)C1CCC2(CC1)NC(=O)N(CC(=O)Nc1nc(-c3ccc(C)cc3)cs1)C2=O (stereo not given)	0	-	0	0	0	0	-	-	-	-	-	-
Cc1cc(=O)[nH]c(SCC(=O)Nc2ccc(Br)cc2)c1C#N	0	0	0	-2.9	0	0	0	0	0.0229	0.006	0.0151	?
O=C(N[C@@H](Cc1ccccc1)C(=O)NC1CCCCCC1)c1ccco1	0	0	0	0	0	-	-	-	-	-	-	-
CCOC(=O)c1cnc2c(OC)cccc2c1N1CCN(c2ccccn2)CC1	0	-	0	0	0	0	-	-	-	-	-	-
O=C(O)c1[nH]c2ccc(Cl)cc2c1CCN1C(=O)c2ccccc2C1=O	-	-	-	-	-	0	-	-	-	-	-	-
CCCCn1nnnc1SCC(=O)NCc1ccco1	0	-	0	4.5	0	0	0	0	0	0	0	?
Cc1ccc(Cn2nnc3c(=O)n(CC(=O)NCc4ccco4)cnc32)cc1	0	0	0	-2.94	0	-	0	0	?	?	0.0148	0
CC1(C)COC2(OC1)C(=O)Nc1ccccc12	0	-	0	0	0	0	-	-	-	-	-	-
CCOC(=O)C1CCN(C(=O)Nc2ccccc2Cl)CC1	-	-	0	0	0	0	-	-	-	-	-	-
COCCn1c(N2CCN(c3ccc(OC)cc3)CC2)nc2c1c(=O)n(C)c(=O)n2C	0	-	0	-	0	0	0	0	0	0	0	0
CCOC(=O)c1c(-c2ccccc2)oc2ccc(OCC)cc12	0	0	0	0	0	0	-	-	-	-	-	-
CC(C)OC(=O)CC12CN3CC(CC(=O)OC(C)C)(CN(C1)C(=O)c1ccccc1C3=O)C2=O	-	0	0	0	0	0	-	-	-	-	-	-
Cc1ccc(/C(O)=C2/C(=O)C(=O)OC2c2ccc(Cl)cc2)cc1 (stereo not given)	-	0	0	0	0	0	-	-	-	-	-	-
O=C(Nc1nnc(-c2ccccn2)o1)c1cccc(Cl)c1	0	-	0	11	51	0	0	0.015	0	0.021	0.027	0.022
O=C(Nc1cccc2ccccc12)N1CCN(c2ncccn2)CC1	0	0	0	-4.06	0	0	0	?	0	0	0	0
